Assay results from PubChem BioAssay AID1224817 (Yan Lab, Georgia Cancer Center, Augusta University, 2016).
The campaign covered roughly 2,000 compounds. About 25 (1%) were called active. What follows is part of a selection rich in actives, with near analogues and random picks from the rest. Unmarked numbers belong to inactive results.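 The calls were made as follows: active = log2 luciferase ratio at or below -0.5849, meaning signal at two thirds of solvent-only control or lower; inactive = the rest.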

assay: eIF4E expression suppression, luciferase knock-in reporter – cell-based, HT1080, primary screen (AID 1224817); details: HT1080 EIF4E-luc2 knock-in reporter, 16 h, at 2.5 µM, stronger effect = lower value;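 also: luciferase reports endogenous eIF4E expression since it is co-expressed from the native EIF4E locus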

Structure (SMILES)	log2 luciferase activity ratio
C[N+](C)(C)/N=C/c1ccc(O)c(O)c1	-0.303
Cc1ccc(C)c(C2NC(=O)c3ccccc3N2)c1 (stereo unspecified)	-0.685 (active)
CNC(c1ccncc1)C(NC)c1ccncc1 (stereo unspecified)	0.0459
CN(C)CCCN=c1c2ccccc2n(C)c2[nH]c(=O)n(C)c(=O)c12	-0.0932
CC1CCCC(CC(=O)O)(CC(=O)O)C1 (stereo unspecified)	0.274
O=[N+]([O-])c1cc(Cl)cc2c1nc(NCCO)c1ccccc12	0.0337
CC1(C)CC23C4COC(=O)C2CCC1C3CC4=O (stereo unspecified)	0.113
Ic1ccc2c(c1)N(c1ccccc1)c1cc(N=c3ccc4nc5ccc(I)cc5n(-c5ccccc5)c-4c3)ccc1N2	0.338
Cc1cc(N=Cc2c(CO)cnc(C)c2O)c(N=Cc2c(CO)cnc(C)c2O)cc1C.[Zn]	0.374
O=C(O)CNc1ccc(C(=O)O)cc1	-0.647 (active)
C/C(=N\NC(=O)c1ccncc1)c1ccccc1Cl	0.497
CN1CC(c2ccccc2)C(O)(C2(c3ccccc3)CN(C)CC(c3ccccc3)C2=O)C(c2ccccc2)C1 (stereo unspecified)	-0.0781
CN(CCO)Cc1ncccc1O	-0.625 (active)
CC[C@]12CCCN3CCc4c(n(c5ccccc45)C(=O)C1)[C@@H]32	-0.317
OCC1OC(n2cnc3c(/C=C(/O)c4ccccc4)ncnc32)C(O)C1O (stereo unspecified)	1.58
OCCNc1ncnc2c1ncn2C1OC(CO)C(O)C1O (stereo unspecified)	-0.0424
Oc1ccc2ccccc2c1CN(Cc1c(O)ccc2ccccc12)C1CCCCC1	-0.018
O=C(O)c1ccc(NS(=O)(=O)Cc2ccccc2)cc1	0.0192
O=c1ccc2nc3ccc(O)cc3oc-2c1	-0.212
CC(C)(N=NC(C)(C)C1=NCCN1)C1=NCCN1	-0.215
CN(C)CCCn1c2c3ccccc3ccc2c2oc(=O)c3ccccc3c21	-0.461
OC1(c2ccccc2)c2ccccc2NC2=NCCN21 (stereo unspecified)	0.416
CN(CCc1ccccn1)c1ccc2c(c1)C(=O)c1ccccc1-2	0.213
CN(C)CCN(c1ccccn1)c1ccccn1	-0.0299

Structure (SMILES)	log2 luciferase activity ratio
O=C1C(Cl)=C(Sc2nnc3c4ccccc4c4ccccc4c3n2)C(=O)c2ccccc21	0.552
C=C[C@]1(C)C[C@@H](OC(=O)CO)[C@@]2(C)[C@H](C)CC[C@]3(CCC(=O)[C@H]32)[C@@H](C)[C@@H]1O	0.127
NCc1ccc(C(=O)O)cc1	0.304
Cn1c(=S)c2[nH]c(SCCCc3ccccc3)nc2n(C)c1=O	0.0675
CCCCN(c1ccccc1)c1ncnc2c1cnn2C	-0.0702
N=C(N)c1ccc(/C=C/c2ccc(C(=N)N)cc2)cc1	-0.247
COC(=O)C1OC(SCCN)C(O)C(O)C1O (stereo unspecified)	0.246
Cn1c([N+](=O)[O-])cnc1CN1CCN(CCO)CC1	0.268
CC(=O)NC1CONC1=O (stereo unspecified)	-0.303
Cc1nc(CN2CCCCC2)c(O)c(=O)[nH]1	-0.0244
NCCSc1nc(-c2ccccc2)c(-c2ccccc2)o1	-0.0133
O=C(O)[C@H](c1ccccc1)[C@@H](C(=O)O)c1ccccc1	-0.0929
N=C1C(O)C2(I)c3ccccc3N3C(=N)C(O)C4c5ccccc5N1C4C32 (stereo unspecified)	0.988
O=C(O)CNC(=O)c1ccccc1O	0.226
CN(C)CCC(=O)[C@@]1(O)CC[C@H]2[C@@H]3CC=C4C[C@@H](O)CC[C@]4(C)[C@H]3CC[C@@]21C	0.263
COc1ccc2nc3cc(Cl)ccc3c(Nc3ccc(O)c(CN4CCN(C)CC4)c3)c2c1	0.0343
CC(=O)[C@H]1CC[C@@H]2[C@]1(C)CC=C1[C@]23C=C[C@]2(C[C@@H](O)CC[C@]12C)C(C(=O)O)C3C(=O)O (stereo partly specified)	-0.137
Nc1ccc2[nH]cc(CCC(=O)O)c2c1	-0.0435
Nc1ccc(N=Nc2ccc(-c3ccc(O)cc3)cc2)c2ccc(S(=O)(=O)O)cc12	0.247
Oc1ccc(Cc2nccc3cc(O)c(O)cc23)cc1O	-0.044
CC(C)(C)CC(C)(C)c1cc(O)c(O)c(CN2CCCCC2)c1	-0.183
NC(N)=NC(N)=Nc1c(F)c(F)c(F)c(F)c1F	0.115
CN(C)Cc1c[nH]c2nc[nH]c(=O)c12	0.205
Nc1ccc(S(=O)(=O)NCCS(=O)(=O)O)cc1	-0.13

Structure (SMILES)	log2 luciferase activity ratio
Oc1cccnc1CN1CCCCC1	-0.635 (active)
COc1ccc(/C=N/NC(=O)O)cc1	0.161
O=C1COC(c2ccccc2O)=NN1CCCN1CCCC1	0.0493
O=C(O)C1CC[N-]CC1.O=C(O)C1CC[N-]CC1.[Cl][Pt+2]([Cl])([Cl])[Cl]	-0.241
CC(=O)Nc1cc(CN2CCCCC2)c(O)c2ncccc12	-0.0787
C=C1C(=O)O[C@H]2[C@H]1[C@H](OC(=O)/C(C)=C\C)CC(=C)[C@@H]1[C@H](O)[C@H]3O[C@@]3(C)[C@@]12O	0.0107
OC(Cc1ccccc1)(Cc1ccccc1)c1ccccc1	-0.0177
O=C(O)C1OC1C(=O)O (stereo unspecified)	-0.131
O=C(O)CC1OCC=C2C[N+]3([O-])CCC45c6ccccc6NC4C1C2CC53 (stereo unspecified)	0.195
NC(N)=N/N=C/c1ccc(O)c(C(=O)O)c1	0.267
Nc1ccccc1N=Nc1c(S(=O)(=O)O)cc2cc(S(=O)(=O)O)cc(O)c2c1O	-0.0279
Cc1ccccc1C(=N)c1ccccc1Cc1cccc2ccccc12	0.0556
NNC(=O)C(O)C(O)C(=O)NN (stereo unspecified)	0.225
O=C(O)[C@@H]1[C@H](C(=O)O)[C@H](C(=O)O)C[C@@H]1C(=O)O	-0.306
N=C(N)SCCN1CCCCC1	0.0135
CCCCSCc1nc2nc(Cl)c(Cl)nc2[nH]1	-0.0768
NC(CC(=O)O)(Cc1ccccc1)C(=O)O (stereo unspecified)	-0.129
CC12CCC3c4ccc(O)cc4CCC3C1C/C(=N\O)C2O (stereo unspecified)	-0.14
OC(Cc1cccnc1)(c1ccccc1)c1ccccc1	-0.0482
Cc1nn(-c2ccc(S(=O)(=O)[O-])cc2)c([O-])c1N=[N+](C)c1ccc(-c2ccc(N=Nc3ccc4c(S(=O)(=O)[O-])cc(S(=O)(=O)[O-])c(N)c4c3[O-])c([O-])c2)cc1[O-].[Cu+2].[Cu+2].[Na+]	0.162
Clc1ccc2c(NCCNC3CCCCC3)ccnc2c1	-0.0725
O=C(O)CC(C(=O)O)c1ccccc1[N+](=O)[O-] (stereo unspecified)	-0.346
CC1=CC(C2/C(=N/O)C=C(C)CC2(C)C)C(O)C(C)(C)C1 (stereo unspecified)	-0.118
O=[N+]([O-])c1ccc(C2=Nn3c(nnc3-c3ccc(Cl)cc3)SC2)o1	0.0802

Structure (SMILES)	log2 luciferase activity ratio
O=C(O)C1Cc2c([nH]c3ccccc23)C(CCCCO)N1 (stereo unspecified)	-0.0145
O=C(O)CC(Sc1ccccc1)c1ccccc1 (stereo unspecified)	0.113
NC1(C(=O)NC2(C(=O)O)CCCC2)CCCC1	0.0359
CN(C)Cc1ccc(O)c(CN(C)C)n1	-0.0218
Cc1ncc(COP(=O)(O)O)c(C)c1O	0.148
Cn1cnc([N+](=O)[O-])c1Sc1nc(N)nc2c1ncn2C1CC(O)C(CO)O1 (stereo unspecified)	-0.645 (active)
O=C(O)c1nnsc1-c1csnn1	-0.0043
O=C(O)/C(=C\c1ccc(O)cc1)c1cccc2ccccc12	-0.199
O=C(O)CCSC1=NCCN1	-0.275
CC1(CC(=O)O)OC2CCCCCC2O1 (stereo not drawn) (tested in a mixture with another compound)	0.0163
O=C(O)c1nn(-c2ccc(Cl)cc2)c2c1C(=O)c1ccccc1C2=O	0.061
COc1ccc(C[N+](C)(C)N)cc1OC	-0.225
NC(Cc1nn[nH]n1)C(=O)O (stereo unspecified)	-0.174
CC1CC(C)CN(S(=O)(=O)c2cc(Cl)c(Oc3ccc([N+](=O)[O-])cc3Cl)c(Cl)c2)C1 (stereo unspecified)	0.55
CCOc1ccc2c(ccc(/C=C\c3cc(C)c4cccnc4c3O)[n+]2C)c1	-0.823 (active)
CC(C)=CCNc1ncnc2c1c(C#N)cn2C1OC(CO)C(O)C1O (stereo unspecified)	-0.135
CC(CSC(=N)N)C(N)=O (stereo unspecified)	0.0537
CC(C)(C)c1cc(Br)c(O)c(CN(Cc2cc(C(C)(C)C)cc(Br)c2O)C2CCCCC2)c1	0.147
Cc1c(-c2nc(N)nc(C3CC3)c2C)nc(N)nc1C1CC1	-0.199
Nc1nc2c(c(=O)[nH]1)NC(CCNc1ccc(C(=O)O)cc1)CN2 (stereo unspecified)	-0.0715
O=C(O)CNC(=O)C1NC(C(F)(F)F)(C(F)(F)F)OC1(C(F)(F)F)C(F)(F)F (stereo unspecified)	0.305
CN1CCN(c2nc3c(c(=O)n(C)c(=O)n3C)n2C)CC1	-0.0962
CC[C@@H]1CN(C)[C@H]2Cc3c([nH]c4ccccc34)C(=O)C[C@H]1C2C(=O)OC (stereo partly specified)	-0.243
CCCCCC[C@H]([C@H](C)O)n1cnc2c(N)ncnc21	-0.0979
